The list is not random: actives were taken first. Their share in the collection is about 28%.
D1 mod: D1 dopamine receptor (human) allosteric modulation | P21728 | HEK293 D1, CRE-luciferase, dopamine EC30 potentiation; actives deviate in either direction | B-score at 10 µM | 5.9% of 58,000 active | AID 641;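 active = luminescence count or its row- and column-corrected plate score outside the 99.7% band of the plate's sample wells, on either side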
Target sequence (P21728 whole entry, looked up): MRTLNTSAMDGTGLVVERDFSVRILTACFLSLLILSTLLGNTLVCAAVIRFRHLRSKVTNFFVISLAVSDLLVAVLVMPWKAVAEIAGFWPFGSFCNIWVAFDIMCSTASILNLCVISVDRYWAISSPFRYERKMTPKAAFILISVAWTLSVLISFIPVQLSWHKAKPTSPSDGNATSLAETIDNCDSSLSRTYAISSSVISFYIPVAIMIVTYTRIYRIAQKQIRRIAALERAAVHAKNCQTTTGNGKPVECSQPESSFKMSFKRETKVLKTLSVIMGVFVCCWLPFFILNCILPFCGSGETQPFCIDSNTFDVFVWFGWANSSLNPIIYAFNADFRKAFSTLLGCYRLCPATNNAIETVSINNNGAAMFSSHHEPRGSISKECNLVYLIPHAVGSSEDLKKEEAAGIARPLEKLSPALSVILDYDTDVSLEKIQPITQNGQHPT
CYP2C9 inhib: blocks human cytochrome P450 2C9; 20% of 96,000 active; inhibition, % at 5 µM; P11712; CYP2C9 Supersomes, luciferin-H conversion, luminescence; AID 777;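 active = blocking of liver enzyme CYP2C9 beyond about 50% at 5 µM, limit read from the data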
CYP2C19 activ: increases human CYP2C19 enzyme activity. P33261. recombinant CYP2C19, luciferin-H EGE luminescence; hits give high values; 0 = fully inhibited enzyme, 1 = untreated enzyme. activation factor at 5 µM. 96,000 tested, under 10 active. AID 1025;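 active = activation factor of at least 2 at 5 µM in the primary screen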;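 note: 0 = wells with 2.5 mM tranylcypromine and 1 = vehicle-only wells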
CYP2C19 inh: blocks human cytochrome P450 2C19. CYP2C19 Supersomes, luciferin-H EGE luminescence, 30 min. inhibition, % at 5 µM. 21% of 96,000 active. AID 778;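 active = CYP2C19 inhibition above a set limit at 5 µM in the primary screen, cut at about 50% in these data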;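 note: plate controls were negative control wells for no effect and 2.5 mM tranylcypromine positive control for full effect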
DAT uptake mod: changed human dopamine transporter uptake under cocaine IC80 | Q01959 | LLC-PK1 hDAT cells, [14C]-dopamine uptake with cocaine IC80; actives deviate in either direction | B-score at 10 µM | 1.3% of 110,000 active | AID 449768;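 active = Z score or B-score, a plate-position-corrected score, falls beyond the plate's 99.7% confidence bounds, in either direction; inactive = both scores lie inside the 99.7% bounds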;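 note: scored against the spread of the other compound wells on the same plate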
CYP2C9 activ: activators of human CYP2C9; P11712; recombinant CYP2C9, luciferin-H conversion, luminescence; hits give high values; factor 1 = untreated enzyme, 0 = blocked; activation factor at 5 µM; 1.4% of 96,000 active;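 active = activation factor of 2 or more for CYP2C9 at a 5 µM dose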;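 note: 0 = sulfaphenazole-blocked wells and 1 = vehicle-only wells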
Starred values were filed as active, the others as inactive; nt = no result given.

SMILES	D1 mod	CYP2C9 inhib	CYP2C19 activ	CYP2C19 inh	DAT uptake mod	CYP2C9 activ
Cc1cc(C)c2c(-n3cccc3)c(C(=O)O)sc2n1	0.6	nt	nt	nt	0.65	nt
Cc1c(NC(=O)c2cc3nc(-c4ccc(Br)cc4)cc(C(F)(F)F)n3n2)c(=O)n(-c2ccccc2)n1C	nt	nt	nt	nt	2.7	nt
COCc1cc(C)nc(SCC(=O)Nc2ccc3c(c2)OCO3)c1C#N	0.84	22	0.2	76*	-0.078	0.8
CCOC(=O)N1CCC(N(CCOC)C(=O)Nc2ccc(Cl)c(Cl)c2)CC1	-0.48	15	0.6	40	0.5	0.8
C=C1CCN([C@@H](CC(C)C)C(=O)O)S(=O)(=O)c2ccccc21	nt	nt	nt	nt	-0.46	nt
Nc1c(-c2ccccc2)nc(Cl)nc1-c1ccccc1	nt	20	0.7	27	0.11	0.8
CCOC(=O)C1=C(C)NC(SCC(=O)Nc2cc(C)on2)=C(C#N)C1c1cccs1 (stereo not drawn)	-5.3*	95*	0.1	91*	1.7	0.1
CSc1nc2cc(Cl)ccc2s1	-0.44	7	1	0	-0.71	0.9
O=S(Cc1ccc(Br)cc1)Cc1nnc(SCc2c(Cl)cccc2Cl)n1-c1ccccc1 (stereo not drawn)	nt	80*	0.1	88*	nt	0.2
Cc1c(Cl)cccc1-n1nnnc1-c1cccs1	-0.84	26	0	96*	-0.78	0.7
COc1ccccc1NC(=O)CN(Cc1ccco1)C(=O)c1ccc(-n2nc(C)cc2C)cc1	-1.1	94*	0.9	11	0.36	0.1
C=CCn1c(SCC(=O)NC2CCS(=O)(=O)C2)nc2scc(C3CC3)c2c1=O (stereo not drawn)	2.1	72*	0.6	36	-0.041	0.3
Cc1cc(C)c(OCCCCn2cnc3ccccc3c2=O)c(C)c1	nt	28	0.9	9	0.82	0.7
COC(=O)CNC(=O)c1c(-c2c(Cl)cccc2Cl)noc1C	nt	58*	0.5	48	-0.48	0.4
CCc1nnc(NC(=O)CSc2nnc(-c3ccccc3O)n2CC)s1	nt	77*	0.2	76*	0.35	0.2
O=C(NCc1ccco1)C1CCN(S(=O)(=O)c2cccc3cccnc23)CC1	0.35	-39	0.6	38	-0.19	1.4
COc1ccccc1/C=N/NC(=Nc1ccc(C)cc1)c1nc2ccccc2s1	nt	1	1	-1	-0.042	1
Cc1cc(NC(=O)c2ccc(C)s2)n(-c2ccccc2)n1	nt	27	0.2	76*	0.048	0.7
Cc1cc(C)nc(N2CCC(C(=O)NC3CCCCCC3)CC2)n1	-0.44	nt	nt	nt	0.014	nt
COc1ccccc1NC(=O)CSc1nc2n[nH]c(C)c2c(=N)n1-c1ccccc1Cl	nt	nt	nt	nt	1.6	nt
O=C(NCc1cccnc1)c1cccc(F)c1	0.26	-5	0.6	44	-1.1	1.1
C=CCOc1nc(N(C)C)nc(N(C)C)n1	2.2	-40	1.1	-6	0.13	1.4
C=CCn1c(CSc2nc3ccccc3s2)nnc1SCC(=O)NCc1ccccc1	nt	50*	0.6	38	0.3	0.5
COc1cc2c3nnc(-c4ccc(F)cc4)c-3cn(Cc3ccc(F)cc3)c2cc1OC	nt	77*	0.7	34	-0.21	0.2
O=C(NCC1CCCO1)c1sc(=S)n2c1[nH]c(=O)c1ccc(C(=O)N3CCCCC3)cc12 (stereo not drawn)	0.38	86*	0.9	9	0.023	0.1
SMILES	D1 mod	CYP2C9 inhib	CYP2C19 activ	CYP2C19 inh	DAT uptake mod	CYP2C9 activ
CCOC(=O)C1(S(=O)(=O)c2ccccc2)CCN(Cc2ccc(Cl)cc2)CC1	nt	30	0.5	46	2.2	0.7
O=C(NC(Cc1ccccc1)c1ccc2c(c1)OCCCO2)c1ccc(F)cc1 (stereo not drawn)	nt	90*	0.4	64*	0.17	0.1
CCc1ccccc1OCC(=O)NC1CCCC1	nt	36	0.1	93*	-0.023	0.6
CN(c1ccccc1C(=O)Nc1ccc(S(=O)(=O)N2CCCCC2)cc1)S(C)(=O)=O	0.22	16	1.1	-12	-0.0012	0.8
CCN(CCNC(=O)Nc1ccc(Cl)cc1)c1ccccc1	-1.3	26	0.4	59*	-0.14	0.7
Cc1ccc(NC(=S)N/N=C/c2ccc(Cl)c([N+](=O)[O-])c2)cc1	nt	56*	0.8	22	-1.5	0.4
Nc1ccc(C(=O)c2ccc3c(c2)OCCO3)cc1N	0.59	nt	nt	nt	-1.3	nt
Cc1cc(C)cc(-n2c(=O)c3sccc3n(CC(=O)NCc3ccco3)c2=O)c1	-1.3	-5	0.9	11	-0.45	1.1
O=C(N/N=C/c1c[nH]c2ccccc12)c1ccn(Cc2ccc(Cl)cc2Cl)n1	nt	70*	0.4	57*	nt	0.3
CC(C)CCn1c(N2CCc3ccccc3C2)nc2c1c(=O)[nH]c(=O)n2C	nt	nt	nt	nt	-1.2	nt
O=C(CN1CCOCC1)Nc1ccccc1Cl	nt	1	0.8	19	-1.1	1
CC(C)(C)SCCNC(=O)c1ccccc1	nt	22	0.4	62*	0.45	0.8
CCc1ccccc1NC(=O)CSC1=C(C#N)C(c2ccc(O)c(OC)c2)C2=C(CCCC2=O)N1 (stereo not drawn)	1.4	56*	0.9	14	1.5	0.4
c1ccc(-n2ncc3c(NCCN4CCOCC4)ncnc32)cc1	-0.35	52*	0.7	29	-1.4	0.5
O=C(NC1CCS(=O)(=O)C1)Oc1ccc(Cl)cc1 (stereo not drawn)	nt	-10	1.1	-9	-0.063	1.1
CCn1c2ccc(Cl)cc2c2nc3ccccc3nc21	nt	4	1	-1	-0.011	1
CCOC(=O)C1CCc2sc(N)c(C#N)c21 (stereo not drawn)	1.2	-4	0.9	10	-1.1	1
CNc1oc(-c2ccccc2Cl)nc1C#N	nt	16	0.7	26	-0.39	0.8
CCOC(=O)Cn1c(=O)n(CC(=O)OCC)c2ccccc21	-0.37	21	0.8	22	-0.66	0.8
Cc1sc2ncnc(N3CCN(CCOc4ccc(Cl)cc4)CC3)c2c1C	nt	99*	0	97*	-1.1	0
COCCn1c(C)cc(C(=O)CSc2nc(C)cc(C)c2C#N)c1C	-0.41	-14	0.2	78*	0.069	1.1
COc1ccc2[nH]c(C)c(CN3CCCC(C)C3)c(=O)c2c1 (stereo not drawn)	-1.2	nt	nt	nt	nt	nt
Cc1ccc(-n2nc(C(=O)N3CCOCC3)cc2-c2ccc(Cl)cc2)cc1	nt	71*	0.8	22	0.99	0.3

Screening data: PubChem, several laboratories
